Cruzain noTriton: inhibitors of Trypanosoma cruzi cruzain without detergent; AID 1476; Potency, µM, hits mostly inhibitors; hit rate 2.3% among 200,000; purified cruzain, Z-FR-AMC fluorescence, no detergent; note: nearly all actives have a fitted effect of over 40% in size
Target sequence (P25779 123-467 limits assumed): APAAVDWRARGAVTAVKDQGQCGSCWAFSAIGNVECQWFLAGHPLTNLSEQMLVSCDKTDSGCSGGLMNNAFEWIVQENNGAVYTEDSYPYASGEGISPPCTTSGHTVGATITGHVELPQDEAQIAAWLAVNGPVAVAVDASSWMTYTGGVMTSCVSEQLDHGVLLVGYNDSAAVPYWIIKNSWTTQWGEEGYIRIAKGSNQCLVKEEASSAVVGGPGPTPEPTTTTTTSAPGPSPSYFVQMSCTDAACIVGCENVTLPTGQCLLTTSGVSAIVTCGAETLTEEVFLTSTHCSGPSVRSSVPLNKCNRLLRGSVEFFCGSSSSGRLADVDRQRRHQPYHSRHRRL
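Purified cruzain at 1.5 nM, pre-incubated 15 min with compound at room temperature in 100 mM sodium acetate pH 5.5, 5 mM DTT, 0.00005% Triton X-100. Reaction started with 2 uM Z-FR-AMC; AMC fluorescence increase over 60 s gives rate.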
Cruzain inh Det: cruzain (T. cruzi) inhibition with detergent. P25779. purified cruzain, Z-FR-AMC fluorescence, 0.01% Triton. Potency, µM, hits mostly inhibitors. hit rate 0.43% among 200,000; note: nearly all actives have a fitted effect of over 40% in size
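Z-FR-AMC hydrolysis (2 uM substrate) by cruzain (1.5 nM) monitored kinetically at ex 360/em 450 nm after 15 min room-temperature compound exposure; 0.01% Triton X-100, pH 5.5, 5 mM DTT.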
Papain counter: counter-screen for cruzain inhibitors: papain inhibition; hit rate 41% among 410; Potency, µM, most hits filed as inhibitors; purified papain, Z-FR-AMC fluorescence cleavage; shares compounds with Cruzain inh Det; AID 2161; note: nearly all actives have a fitted effect of over 35% in size
Numbers stand for hits; 0 = inactive; ? = inconclusive; - = no result given. Compounds with a hit are over-represented: about 2.6% of the library has one in this group of screens. Calls come from the whole dose curve; as a rule, active = well fitted curve in the direction sought with a large enough effect; inconclusive = small, poorly fitted or top-dose-only effect, or another doubt; inactive = no such curve, though single readings can be large; an effect the other way counts as inactive or inconclusive.

SMILES	Cruzain noTriton	Cruzain inh Det	Papain counter
CC1(C)Cc2c(C#N)c(N3CCN(C(=O)c4ccccc4)CC3)nc(-c3ccco3)c2CS1	25.1µM	28.2µM	7.94µM
O=C1NN(c2ccccc2)C(=O)/C1=C\c1cccc(OC(=O)c2cccs2)c1	?	0	-
Cn1cc(S(=O)(=O)N2CCCCC2)cc1C(=O)NCc1ccc(Cl)cc1	?	10µM	0
Cc1ccc(NC(=O)/C=C/c2ccc3c(c2)OCO3)cc1S(=O)(=O)N1CCOCC1	20µM	12.6µM	0
CN(C)c1nc(C#N)nc(N(C)C)n1	-	-	11.2µM
O=C1NN(c2ccc(Cl)c(Cl)c2)C(=O)/C1=C/c1cccc(OC(=O)c2cccs2)c1	0	20µM	17.8µM
Cc1ccc(O/C=C2/Nn3c(nnc3-c3cc(-c4ccccc4)n[nH]3)S2)cc1	-	-	0
CCOc1nc(C#N)nc(N2CCCCC2)n1	0.501µM	0.562µM	2.24µM
N#Cc1ccc(CN2CC[C@@]3(CCCN(C(=O)c4cccc(F)c4)C3)C2)cc1	0	0	-
Cn1c(C(=O)NCCN2CCCCCC2)cc2c(=O)n(C)c3ccccc3c21	7.9µM	10µM	0
CCOC(=O)c1sc(N/N=C/c2cccc(C)c2)nc1C	?	1.4µM	1.3µM
NC(=O)CSc1nnc([C@@H](N)Cc2c[nH]c3ccccc23)o1	10µM	8.91µM	0
CCN(CC)C[C@@H](O)c1ccc2ccc3ccccc3c2c1	0	0	-
COC(=O)c1ccc(CSc2nc3c([nH]c4ccccc43)c(=O)n2-c2ccc(F)cc2)o1	0	0	-
CCOc1ccc(C2c3[nH]c4ccccc4c3CCN2C(=O)CCC2CCCC2)cc1 (configuration not stated)	?	0	-
O=c1c2cccnc2n(Cc2ccccc2F)c(=O)n1Cc1ccccc1Cl	0	0	-
COc1cccc(CCNC(=O)c2c(O)nc3ccccn3c2=O)c1	0	0	-
COc1nc(C#N)nc(N2CCCC2)n1	-	-	3.98µM
CCOc1ccc(OCC)c(Nc2nc3ccc(Cl)cc3n3cnnc23)c1	0	0	-
O=C(Nc1ccc(F)cc1)Nc1ccc(Cl)cn1	0	0	-
Cc1cn2c(=O)cc(COC(=O)c3ccc(NC(=O)c4ccc(C(C)(C)C)cc4)cc3)nc2s1	0	0	-
CC1=CC(=NOC(=O)/C=C/c2ccccc2)C=C(C)C1=O	2.51µM	2.24µM	10µM
Cc1ccc(NC(=O)CSc2c3c(nc4ccccc24)CCCC3)cc1F	0	0	-
O=C(CNC(=O)c1ccccc1)OCC(=O)c1ccccc1	-	-	0
Cc1ccc(C(=O)Oc2oc(-c3ccco3)nc2C=Nc2ccc(Cl)cc2)cc1	13µM	4µM	14µM
SMILES	Cruzain noTriton	Cruzain inh Det	Papain counter
CC1(C)Cc2c(C#N)c(N3CCCC3)nc(-c3ccco3)c2CO1	?	0	-
O=C(CNC(=O)c1ccco1)OCC(=O)c1ccc2c(c1)CCCC2	0	0	-
Cc1ccc(C)c(-c2csc(-c3c(N)c(C(=O)c4ccc5c(c4)OCO5)n4ccccc34)n2)c1	3.2µM	0	0
COc1cccc(Nc2nc(C#N)nc(NC3CCCC3)n2)c1	-	-	0.28µM
N#Cc1c(N2CCOCC2)nc(-c2ccco2)c2c1CCCC2	10µM	12.6µM	5.62µM
CCOC(=O)/C(=C\Nc1ccccc1C(F)(F)F)Sc1ncc(C(F)(F)F)cc1Cl	?	0	-
Cc1cc2oc(=O)cc(CN3CCc4ccccc43)c2cc1Cl	?	0	-
N#Cc1nc(-c2cccs2)oc1N1CCOCC1	?	25.1µM	15.8µM
CSCC[C@H](NC(=O)COc1ccc(Cl)cc1Cl)c1nc2ccccc2[nH]1	0	6.31µM	0
COC(=O)COc1ccc2oc(-c3ccc(OC)cc3)cc(=O)c2c1	0	0	-
CC[N+](CC)(CC)CCOc1ccc(/C=C\c2ccccc2)cc1	?	0	-
CC(C)(C)OC(=O)N[C@@H](Cc1ccccc1)c1nnc(SCC(=O)O)o1	0	25µM	0
COc1ccc2c(c1)c1c(c(=O)n(CCc3ccccc3)c(=O)n1Cc1ccc(F)cc1)n2C	0	0	-
Cc1cccc(Cn2c(=O)n(-c3ccccc3C)c(=O)c3c2c2cc(C)ccc2n3C)c1	0	0	-
COc1nc(N2CCCCCC2)nc(N2CCCCCC2)n1	0	0	-
CCc1nn(CCCC(=O)N2CCN(c3cc(Cl)ccc3C)CC2)c(=O)c2cc3occc3n12	?	0	-
O=C(Cn1c(=O)oc2ccccc21)NCc1cccc(Cl)c1	0	0	-
CNc1oc(Cc2ccccc2)nc1S(=O)(=O)c1ccccc1	3.16µM	3.16µM	28.2µM
CCN(CC)c1ccc(NC(=O)CN2C(=O)c3cccnc3Sc3ccccc32)c(C)c1	0	0	-
Cc1cc(NC(=O)CCSc2nc(-c3ccco3)cc(C(F)(F)F)n2)no1	0	0	-
Cc1ccc(N2C(=O)C(CC(=O)Nc3ccc(F)cc3)N(Cc3ccc4c(c3)OCO4)C2=O)cc1 (configuration not stated)	0	0	-
COC(=O)CCC(C)C1CCC2C3CC[C@H]4CC(O)CC[C@@]4(C)C3CC(O)[C@]12C (some centres not stated)	?	0	0
CCOc1ccc(C(=O)COC(=O)CNC(=O)C2CCCCC2)cc1	-	-	0
Cc1cccc(Cn2cc(/C=C(/C#N)C(=O)Nc3cccc(Cl)c3)c3ccccc32)c1	3.2µM	0	0
CCCSc1nc2c(c(=O)[nH]c(=O)n2C)n1Cc1ccc(C)cc1	0	0	-
SMILES	Cruzain noTriton	Cruzain inh Det	Papain counter
CCc1ccc(-c2nc3c(=O)n(C)c(=O)nc-3n(CC)n2)cc1	-	-	0
CNc1oc(/C=C/c2cc(OC)c(OC)c(OC)c2)nc1C#N	10µM	28.2µM	8.91µM
COc1ccccc1C(=O)Nc1cccc(C(=O)OCc2cc(=O)n3nc(C4CC4)sc3n2)c1	0	0	-
CCc1ccc(NC(=O)c2ccc(CN3C(=O)C(C)=C(c4ccc(C)cc4)S3(=O)=O)cc2)cc1	0	0	-
COc1cccc(CNCCSc2nnnn2C)c1OCc1ccc(Cl)cc1	0	0	-
CCOC(=O)c1c(-c2ccccc2)oc2ccc(NS(=O)(=O)c3ccc(C)cc3)cc12	?	0	-
Cc1cc(C)cc(-n2c(C)cc(C(=O)C(=O)Nc3ccccc3F)c2C)c1	0	0	-
N#Cc1nc(NCC2CC2)nc(Nc2ccccc2)n1	-	-	1.3µM
c1cc(NC2CC2)nc(-c2ccoc2)n1	0	0	-
Cc1ccc(C)c2[nH]c(=O)c(CN(Cc3ccc4c(c3)OCO4)Cc3nnnn3Cc3ccco3)cc12	0	0	-
CCOC(=O)c1ccc(N2CSC3=C(C#N)C(c4cccs4)CC(=O)N3C2)cc1 (configuration not stated)	0	0	0
CCOC(=O)c1sc(N/N=C/c2ccccc2)nc1C	?	0	-
CCc1ccc(NC(=O)Cn2c(=O)n(-c3ccc(OC)cc3)c(=O)c3ccc(C(=O)NCc4ccc(C)cc4)cc32)cc1	0	0	-
O=C(CSc1nccn1Cc1ccc(Cl)cc1)Nc1ccc2c(c1)OCO2	0	0	-
COc1ccc(N2C(=O)CSC23C(=O)N(CC(=O)NCCc2ccccc2)c2ccccc23)cc1 (configuration not stated)	0	0	-
CC(=O)c1cccc(NC(=O)COc2ccccc2)c1	0	0	-
O=C(CNC(=O)C1CCCCC1)OCC(=O)c1ccc2c(c1)CCC2	-	-	0
CC(=O)c1ccc(N2CCN(c3ccc(NC(=O)c4cccs4)cc3C(=O)O)CC2)cc1	0	0	-

Screening data as filed in PubChem BioAssay.
